Only some compounds are listed: those with a hit (about 6.8% of all), similar ones and a draw of the others.
Spn PMK inh: blocks S. pneumoniae phosphomevalonate kinase; purified PMK, PK/LDH-coupled NADH absorbance 340 nm; inhibition, % at 10 µM; 65,000 tested, 0.49% active; AID 539;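 active means top-ranked compounds by inhibition in the single 10 µM screen, taking a fixed number of the strongest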;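 further: 0% = full reaction with DMSO carrier and 100% = background rate without enzyme reaction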
Spn MK inh: inhibitors of Streptococcus pneumoniae mevalonate kinase; purified MK, PK/LDH-coupled NADH absorbance 340 nm; inhibition, % at 10 µM; 65,000 tested, 0.48% active; AID 555;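 active means ranked among the strongest by inhibition in the single 10 µM screen, a fixed top-ranked set picked for dose follow-up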
NADH coupling: blocks coupling enzymes of NAD/NADH assays; AID 774; 65,000 tested, 0.02% active; IC50, µM (highest dose often 10 µM), inactives show at the highest dose inhibition; coupled PK/LDH NADH assays, four targets;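 active means single-dose screening hits from any of four coupled enzyme assays that gave an IC50 when retested across doses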;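 further: the DPM-DC format reads NADH fluorescence rather than 340 nm absorbance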
Fluor 339 460: intrinsic fluorescence of library compounds, ex339/em460 – biochemical, MLSMR library, data from DPM-DC assay, artefact control, profiling panel; compound autofluorescence, ex339/em460 nm, NADH buffer; active compounds read high; 1 = no-compound wells, NADH background; fluorescence fold increase at 10 µM; 65,000 tested, 5.5% active; AID 709;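 active means at 10 µM, mean starting fluorescence two-fold or more over control wells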;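 further: signal is the first read of a kinetic run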
Abs 340nm: compound absorbs light at 340 nm. compound absorbance at 340 nm, fold over control. fold change at 10 µM. 65,000 tested, under 10 active;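 active means at 10 µM dose, initial 340 nm absorbance at least 2 fold that of control wells; inactive means change under 2 fold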;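 further: initial absorbance extrapolated from kinetic A340 decline of NADH oxidation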
Spn DPM-DC inh: blocks S. pneumoniae diphosphomevalonate decarboxylase; AID 556; purified DPM-DC, PK/LDH coupled NADH fluorescence; 65,000 tested, 0.49% active; calls only at 10 µM;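 active means the 320 compounds with the highest percent inhibition in the single-dose primary screen, excluding strongly autofluorescent ones, cut at about 32% in these data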;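 further: kinetic rate of NADH fluorescence loss reporting ADP formed by the decarboxylase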
The depositor's hits bear a star; i = inactive; / = not tested or not shown; + = active, no number.

SMILES | Spn PMK inh | Spn MK inh | NADH coupling | Fluor 339 460 | Abs 340nm | Spn DPM-DC inh
CCc1ccc2[nH]c(=O)c(CN(Cc3ccc(OC)cc3)Cc3nnnn3CCOC)cc2c1 | 0.0 | 9.0 | 6.0% | 1.35 | 1.06 | i
COc1cc(CN2CCN(c3cccc(C)c3C)CC2)cc(Br)c1O | 5.0 | 29.0 | 11.0% | 1.1 | 1.08 | i
O=C(Nc1ccc2nn(-c3ccccc3)nc2c1)c1ccc2c(c1)OCO2 | 2.0 | 0.0 | 5.0% | 2.56* | 1.17 | i
CN1c2ccccc2-c2nc3ccccc3n2C1c1ccccn1 (configuration not stated) | 0.0 | 7.0 | 4.0% | 2.24* | 1.07 | /
CC1(C)CC(=O)C(C=NCCN2CCN(CCc3ccccc3)CC2)=C(O)C1 | + | 1.0 | 3.0% | 1.08 | 1.02 | i
CN1CCN(c2ncnc3c2sc2nc(N4CCCC4)c4c(c23)CC(C)(C)OC4)CC1 | 5.0 | 4.0 | 4.0% | 1.17 | 1.1 | i
Cc1ccc(-c2nc(C#N)c(NCc3ccco3)o2)cc1 | 18.0 | 2.0 | 10.0% | 3.7* | 1.03 | /
Cc1nn(-c2ccccc2)c(-c2ccccc2)c1C(=O)O | 0.0 | 10.0 | 6.0% | 0.91 | 1.06 | i
CN(C)c1ccc(CN2CCCCCC2)cc1 | 14.0 | 3.0 | 6.0% | 1.03 | 1.03 | i
CN(C)c1oc(-c2cccs2)nc1C#N | 4.0 | 3.0 | 4.0% | 2.37* | 1.12 | /
CCOC(=O)COc1ccc2c(c1)C(=O)CC(C)(c1cccnc1)O2 (configuration not stated) | 14.0 | 0.0 | 7.0% | 4.79* | 1.05 | /
N#CC(C(=O)NC1CCCCC1)c1nc2ccccc2nc1N1CCCCC1 (configuration not stated) | 41.0* | 31.0 | 55.0% | 1.82 | 1.05 | +
CCCOc1ccc(C2c3c(oc4cc(C)c(C)cc4c3=O)C(=O)N2CCCN(C)C)cc1OCC (configuration not stated) | 3.0 | 5.0 | 3.0% | 1.1 | 1.1 | i
O=C(O)CCn1nnc(-c2cccs2)n1 | 13.0 | 0.0 | 26.0% | 0.4 | 0.95 | +
O=c1[nH]cnc2c1N1CCC2CC1 | 5.0 | 0.0 | 6.0% | 0.82 | 1.03 | i
COc1ccccc1CC(=O)N(CCC#N)CCC#N | 0.0 | 4.0 | 3.0% | 1.08 | 1.03 | i
Cc1cccn2c(=O)c3cc(C(=O)N4CCN(c5ccccc5)CC4)n(C)c3nc12 | 2.0 | 0.0 | 1.0% | 4.95* | 1.12 | /
Cc1nc2ccc(S(=O)(=O)NCC(=O)N3CCOCC3)cc2s1 | 14.0 | 1.0 | 5.0% | 1.05 | 0.99 | i
CCCCCCOC(=O)C(C#N)c1nc2ccccc2nc1N1CCCCC1 (configuration not stated) | 13.0 | 3.0 | 4.0% | 1.07 | 1.01 | i
Cc1ccc2[nH]c(=O)c(CN(Cc3cccs3)Cc3nnnn3Cc3ccccc3)cc2c1 | 11.0 | 8.0 | 6.0% | 1.18 | 1 | i
COc1ccc(NC(=O)Cc2nn(C)c(=O)c3ccccc23)c2ncccc12 | 14.0 | 0.0 | 6.0% | 1.1 | 1.02 | i
Cc1cc(NS(=O)(=O)c2ccc(-c3ccccc3)cc2)no1 | 0.0 | 9.0 | 4.0% | 0.98 | 1.03 | i
CN(C)S(=O)(=O)c1cccc(-c2cn3ccccc3n2)c1 | 6.0 | 0.0 | 2.0% | 1.78 | 1.01 | i
C#CCOc1ccc2c(C)cc(=O)oc2c1 | 7.0 | 8.0 | 8.0% | 3.89* | 1.04 | /
O=c1c2c(nc3c(-c4cccc(Br)c4)c[nH]n13)CCCC2 | 14.0 | 0.0 | 7.0% | 2.66* | 1.03 | i
Cc1ccc2[nH]c(-c3cccc(N)c3)cc2c1 | 10.0 | 7.0 | 9.0% | 3.82* | 1.04 | /
c1cc(-c2nnc(-c3ccncc3)o2)ccn1 | 0.0 | 7.0 | 2.0% | 1.07 | 1.03 | i
CCCOc1ccc(-c2nnn(CC(=O)Nc3cccc(C(=O)OC)c3)n2)cc1 | 26.0* | 2.0 | 3.0% | 1 | 1 | i
CCN(CC)CCCN(Cc1cc2cc3c(cc2[nH]c1=O)OCCO3)C(=O)Nc1ccccc1 | 10.0 | 9.0 | 18.0% | 3* | 1.04 | +

Assay outcomes (PubChem BioAssay)
